An excerpt weighted towards active compounds, which were near 19% of everything screened.
IL1B secr inh: inflammasome signaling inhibition, IL-1 beta readout. activity change, % at 57.5 µM. THP-1 LPS/ATP IL-1B secretion, AlphaLISA, 16 h; active compounds read low. 4.7% of 360,000 active. AID 743279; in the data active means activity change below about -50%; inconclusive means mostly about -30% to -49%
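THP-1 cells pretreated 1 hr with compounds (up to 57.5 uM final), then stimulated with LPS (250 ng/mL final) plus ATP (1.25 mM final); secreted IL-1B measured by AlphaLISA after 16 hr, decreased signal indicating inhibition.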
HT1080-NT tox: kills 2HG-producing HT-1080-NT fibrosarcoma cells. HT-1080-NT fibrosarcoma viability, CellTiter-Glo ATP luminescence, 48 h. 1.6% of 360,000 active. Potency, µM (top dose mostly 46.1 µM), for the others: at the highest dose activity, negative = less viability, hits mostly cytotoxic;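 further: NT is the 2HG producing partner of a matched IDH1 knockdown line; potency means the concentration at half of the fitted maximal effect; 0% = DMSO-treated cells and -100% = media-only wells without cells; nearly all actives have a fitted effect of over 55% in size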
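A 48-hour cytotoxicity screen used HT-1080-NT cells plated 2 hours before compound delivery. ATP-based CellTiter-Glo luminescence measured viability, normalized to DMSO and no-cell controls.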
ELG1 DNA repair: ELG1-dependent DNA repair inhibition; HEK293T ELG1-luciferase reporter, luminescence, 16 h; DNA damage induced by 5-fluorouridine; Potency, µM (doses to about 46.1 µM), without a hit: top-dose activity change, negative = inhibition, hits mostly inhibitors; 2.3% of 330,000 active; AID 504467; further: potency means the concentration at half of the fitted maximal effect; nearly all actives have a fitted effect of over 55% in size
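Quantitative HTS, concentration-response format. 2,000 cells/well co-treated with 5-fluorouridine and compound, 16 hr in 5% CO2 at 37 °C; ONE-Glo luminescence read after 30 min.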
TDP1 cell CPT: DT40-hTDP1 cell growth loss with CPT | AID 686979 | Potency, µM (highest dose often 46.2 µM), for the others: top-dose activity change, negative = growth inhibition, most hits filed as inhibitors | chicken DT40 Tdp1-/-;hTDP1 cells + 20 nM CPT, ATP luminescence, 48 h | 12% of 420,000 active; further: potency means the concentration at half of the fitted maximal effect; nearly all actives have a fitted effect of over 55% in size
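Chicken DT40 Tdp1-/- cells complemented with human TDP1, 400 cells/well, exposed to compounds plus 20 nM camptothecin for at least 48 h at 37 C; viability read as ATP content by CellTiter-Glo luminescence.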
HT1080 IDH1KD tx: kills HT-1080 cells with IDH1 knockdown. AID 686971. 2% of 360,000 active. Potency, µM (highest dose often 46.1 µM), inactives show top-dose activity, negative = toxicity, hits mostly cytotoxic. HT-1080 IDH1 knockdown viability, ATP luminescence, 48 h;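 further: potency means the concentration at half of the fitted maximal effect; 0% = DMSO wells and -100% = cell-free medium wells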
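% activity derives from luminescence (CellTiter-Glo), normalised to DMSO and no-cell wells. HT-1080-IDH1KD cells, 750/well, had 48 h compound exposure at 37 °C.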
TDP1 cell noCPT: qHTS for Inhibitors of human tyrosyl-DNA phosphodiesterase 1 (TDP1): qHTS in cells in absence of CPT | AID 686978, 2013 | Potency, µM (series often up to 46.2 µM), for the others: at the highest dose activity change, negative = growth inhibition, hits mostly inhibitors | 15% of 420,000 active | DT40 Tdp1-/- hTDP1 cells, no CPT, ATP luminescence, 48 h; further: potency means the concentration at half of the fitted maximal effect; nearly all actives have a fitted effect of over 55% in size
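No-CPT arm: Tdp1-/-;hTDP1 DT40 cells (400/well) plus compounds, incubated ≥48 hr at 37 °C. Readout CellTiter-Glo luminescence.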
The depositor's hits bear a star; [ ] = dose if it differs, or a comment. Unless noted, the call rests on the fitted dose curve; in most records, active means well fitted curve in the direction sought with a large enough effect; inconclusive means small, poorly fitted or top-dose-only effect, or another doubt; inactive means no such curve, though single readings can be large; an effect the other way counts as inactive or inconclusive. Unless noted, on the % scale 0 is the no-effect control and ±100 the full control effect.

What do the screens show for `Cc1cc(C)nc(SCC(=O)Nc2ccc3c(c2)OCO3)n1`?
IL1B secr inh: -83.0*; HT1080-NT tox: 3.1%; ELG1 DNA repair: -5.8%; TDP1 cell CPT: -14.2%; HT1080 IDH1KD tx: 1.8%; TDP1 cell noCPT: 0.0%

Results for O=C(Nc1ccc(N2CCOCC2)c(S(=O)(=O)Nc2ccccc2Cl)c1)c1ccc(F)cc1 ?
IL1B secr inh: -55.9*; HT1080-NT tox: -4.6%; ELG1 DNA repair: 18.3µM*; TDP1 cell CPT: inconclusive; HT1080 IDH1KD tx: -15.2%; TDP1 cell noCPT: inconclusive

Results for O=C(c1cn(C2CCCN(Cc3cc(Cl)ccc3O)C2)nn1)N1CCCCC1 (stereo not drawn) ?
TDP1 cell CPT: 7.5%[9.04 µM]; TDP1 cell noCPT: -11.6%

What do the screens show for `O=C(C[n+]1ccncc1)c1cccc([N+](=O)[O-])c1`?
TDP1 cell CPT: inconclusive; TDP1 cell noCPT: -18.1%

How did CCOC(=O)NN1C(=O)c2ccccc2NC1c1cccs1 (stereo not drawn) do in these assays?
IL1B secr inh: 16.0; HT1080-NT tox: 7.8%; ELG1 DNA repair: -5.5%; TDP1 cell CPT: -2.6%; HT1080 IDH1KD tx: 25.4%; TDP1 cell noCPT: 7.3%

What do the screens show for `Cc1ccc(S(=O)(=O)/N=C2\C=C(Nc3cccc(C(=O)O)c3)C(=O)c3ccccc32)c(C)c1`?
IL1B secr inh: -103.8*; HT1080-NT tox: 10.3µM*; ELG1 DNA repair: inconclusive; TDP1 cell CPT: inconclusive; HT1080 IDH1KD tx: 6.51µM*; TDP1 cell noCPT: inconclusive

Results for Cc1ccc(C2C(C#N)=C(N)Oc3cc(N)ccc32)cc1 (stereo not drawn) ?
IL1B secr inh: -12.0; HT1080-NT tox: -9.9%; ELG1 DNA repair: -15.5%; TDP1 cell CPT: -12.2%; HT1080 IDH1KD tx: -1.3%; TDP1 cell noCPT: -26.1%

Results for O=C(CNC(=O)/C=C/c1ccccc1)N=Nc1c(O)n(Cc2ccccc2)c2ccccc12 ?
ELG1 DNA repair: -24.3%

How did Cc1ccc2nc(-c3ccc(-c4cccc(Cl)c4)cc3)c(NCc3ccccc3)n2c1 do in these assays?
IL1B secr inh: 8.0; HT1080-NT tox: -1.2%; ELG1 DNA repair: 4.1%; TDP1 cell CPT: inconclusive; HT1080 IDH1KD tx: -11.4%; TDP1 cell noCPT: inconclusive

What do the screens show for `Cc1ccc(S(=O)(=O)N2CCN(Cc3cc(=O)n4ccccc4n3)CC2)c(C)c1`?
IL1B secr inh: 45.1; HT1080-NT tox: -5.1%; ELG1 DNA repair: 7.3µM*; TDP1 cell CPT: inconclusive; HT1080 IDH1KD tx: -1.5%; TDP1 cell noCPT: -2.0%

How did Cc1ccccc1Nc1c(-c2ccc(N3CCOCC3)cc2)nc2ccc(Br)cn12 do in these assays?
TDP1 cell CPT: 11.6µM*; TDP1 cell noCPT: 14.6µM*

How did CCc1nc2cc(C(=O)N(C)CC3CCCN(C)C3)cc(NC(=O)c3ccccc3OC)c2n1C (stereo not drawn) do in these assays?
TDP1 cell CPT: -1.8%; TDP1 cell noCPT: -7.3%

What do the screens show for `CCC(=O)[C@@H](C)[C@@H](OC(C)=O)[C@H](C)C[C@@H](C)[C@H]1OC(=O)C[C@@]2(O)CC=C(C)C(O2)C(C)=CCCC[C@H](O[C@H]2C[C@@H](OC(N)=O)[C@H](OC(C)=O)[C@@H](C)O2)C=C[C@H](C)C[C@H]1C`?
IL1B secr inh: 18.3; HT1080-NT tox: -5.1%; TDP1 cell CPT: inconclusive; HT1080 IDH1KD tx: 1.0%; TDP1 cell noCPT: 2.91µM*

How did C/C(=N\NC(N)=S)C1=CCC2C3CC[C@H]4CC(O)CC[C@]4(C)C3CC[C@]12C (stereo partly drawn) do in these assays?
IL1B secr inh: -52.2*; HT1080-NT tox: -22.5%; ELG1 DNA repair: -4.6%; TDP1 cell CPT: 18.4µM*; HT1080 IDH1KD tx: -3.9%; TDP1 cell noCPT: 5.17µM*
